# In PubChem BioAssay (Tox21):
# “And” between values parts separate entries of the source, which are not always exact repeats. Equal values may be shown once. Inconclusive results are not listed. A call without a number means that no potency is given here. Some structures have more than one record in an assay (separate samples or runs), and their calls can disagree. The source made the active and inactive calls. The call rests on the fitted dose curve; in most records, active means well fitted curve in the direction sought with a large enough effect in the repeat runs; inconclusive means weak or mixed curves; inactive means no such curve, though single readings can be large; an effect the other way counts as inactive or inconclusive.
# How the values were obtained:
# [1] = qHTS RealTime-Glo MT Cell Viability Assay in HEK293 cells - 16 hour (AID 1224872); further: nearly all actives have a fitted effect of over 50% in size; further: potency means the concentration at half of the fitted maximal effect
# In short: (§1)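 Viability tracked continuously by luminescence as live cells reduce a prosubstrate for NanoLuc; HEK293 cells preincubated 5 h, compound-treated at 37 C, and read at 0, 8, 16, 24, 32 and 40 h.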
# [2] = qHTS RealTime-Glo MT Cell Viability Assay in HepG2 cells - 8 hour (AID 1224873); further: nearly all actives have a fitted effect of over 55% in size; further: potency means the concentration at half of the fitted maximal effect
# In short: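 HepG2 cells (600/well) mixed with RealTime-Glo MT reagent, settled 5 h at 37 C/5% CO2 before compound addition. Nonlytic NanoLuc luminescence from viable-cell prosubstrate reduction read repeatedly during 40 h treatment at 37 C.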
# [3] = qHTS RealTime-Glo MT Cell Viability Assay in HEK293 cells - 40 hour (AID 1224874); conditions: RealTime-Glo luminescence; max response: stronger effect = lower value; further: nearly all actives have a fitted effect of over 50% in size; further: potency means the concentration at half of the fitted maximal effect
# In short: (§2)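 Tox21 screen in HEK293 using RealTime-Glo MT chemistry, with cells and reagent co-dispensed. Luminescence proportional to viable cell number was captured at intervals during 40 h compound exposure at 37 C.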
# [4] = A CellTox Green Cytotoxicity Assay to monitor cytotoxicity in HEK293 cells - 24 hour (AID 1224875); further: nearly all actives have a fitted effect of over 45% in size; further: potency means the concentration at half of the fitted maximal effect
# In short: (§3)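 Seeding of HEK293 cells together with cytotoxicity dye preceded a 5 h incubation at 37 C/5% CO2. Test compounds in DMSO were then added and fluorescence monitored across 40 h.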
# [5] = A CellTox Green Cytotoxicity Assay to monitor cytotoxicity in HepG2 cells - 16 hour (AID 1224876); further: nearly all actives have a fitted effect of over 45% in size; further: potency means the concentration at half of the fitted maximal effect
# In short: (§4)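 Nonlytic assay: viable cells exclude the dye, so fluorescence scales with cell death. HepG2 at 600 cells/well, compounds added after 5 h, signal read across 40 h.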
# [6] = qHTS RealTime-Glo MT Cell Viability Assay in HepG2 cells - 32 hour (AID 1224877); further: nearly all actives have a fitted effect of over 55% in size; further: potency means the concentration at half of the fitted maximal effect
# In short: (§5)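 Viability was tracked continuously by NanoLuc luminescence from prosubstrate reduced by living HepG2 cells, at successive time points over 40 h of compound exposure. Cells with reagent were preincubated 5 h at 37 °C before compound addition.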
# [7] = A CellTox Green Cytotoxicity Assay to monitor cytotoxicity in HepG2 cells - 40 hour (AID 1224879); further: nearly all actives have a fitted effect of over 40% in size; further: potency means the concentration at half of the fitted maximal effect
# In short: as §4
# [8] = qHTS RealTime-Glo MT Cell Viability Assay in HEK293 cells - 0 hour (AID 1224880); further: top concentration of the series differs between compounds; nearly all actives have a fitted effect of over 45% in size
# In short: as §2
# [9] = A CellTox Green Cytotoxicity Assay to monitor cytotoxicity in HEK293 cells - 32 hour (AID 1224881); further: nearly all actives have a fitted effect of over 40% in size; further: potency means the concentration at half of the fitted maximal effect
# In short: as §3
# [10] = A CellTox Green Cytotoxicity Assay to monitor cytotoxicity in HepG2 cells - 0 hour (AID 1224882); further: nearly all actives have a fitted effect of over 35% in size
# In short: as §4
# [11] = A CellTox Green Cytotoxicity Assay to monitor cytotoxicity in HepG2 cells - 32 hour (AID 1224883); further: nearly all actives have a fitted effect of over 50% in size; further: potency means the concentration at half of the fitted maximal effect
# In short: as §4
# [12] = A CellTox Green Cytotoxicity Assay to monitor cytotoxicity in HEK293 cells - 8 hour (AID 1224884); further: nearly all actives have a fitted effect of over 35% in size
# In short: as §3
# [13] = qHTS RealTime-Glo MT Cell Viability Assay in HepG2 cells - 16 hour (AID 1224885); further: nearly all actives have a fitted effect of over 50% in size; further: potency means the concentration at half of the fitted maximal effect
# In short: as §5
# [14] = qHTS RealTime-Glo MT Cell Viability Assay in HEK293 cells - 24 hour (AID 1224886); further: nearly all actives have a fitted effect of over 50% in size; further: potency means the concentration at half of the fitted maximal effect
# In short: as §1
# [15] = qHTS RealTime-Glo MT Cell Viability Assay in HEK293 cells - 8 hour (AID 1224887); further: nearly all actives have a fitted effect of over 50% in size; further: potency means the concentration at half of the fitted maximal effect
# In short: as §2
# [16] = A CellTox Green Cytotoxicity Assay to monitor cytotoxicity in HEK293 cells - 16 hour (AID 1224888); further: nearly all actives have a fitted effect of over 35% in size
# In short: as §3
# [17] = A CellTox Green Cytotoxicity Assay to monitor cytotoxicity in HepG2 cells - 8 hour (AID 1224890); further: nearly all actives have a fitted effect of over 45% in size; further: potency means the concentration at half of the fitted maximal effect
# In short: as §4
# [18] = qHTS assay to identify small molecule antagonists of the estrogen receptor alpha (ER-alpha) signaling pathway using the BG1 cell line in the presence of 0.1 nM 17-beta-estradiol - cell viability counter screen (AID 1259241); further: nearly all actives have a fitted effect of over 40% in size; further: potency means the concentration at half of the fitted maximal effect
# In short: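 VM7Luc4E2 cells (endogenous full-length ER-alpha, 4xERE-luciferase), cultured 5 days in charcoal-stripped serum, exposed to compounds with 0.1 nM 17beta-estradiol (final) for 22 hr at 37C. Viability read in same wells as live-cell protease fluorescence after 30 min.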
# [19] = qHTS RealTime-Glo MT Cell Viability Assay in HepG2 cells - 0 hour (AID 1224889); further: nearly all actives have a fitted effect of over 50% in size
# In short: as §5
# [20] = A CellTox Green Cytotoxicity Assay to monitor cytotoxicity in HepG2 cells - 24 hour (AID 1224878); further: nearly all actives have a fitted effect of over 45% in size; further: potency means the concentration at half of the fitted maximal effect
# In short: as §4
structure (smiles),measurement,setting,value
CCOP(=S)(OCC)SCS(=O)(=O)C(C)(C)C,Potency,[1],inactive
same,Potency,[2],inactive
same,max response,[3],-15.1% (inactive)
same,Potency,[4],inactive
same,Potency,[5],inactive
same,Potency,[6],inactive
same,Potency,[7],inactive
same,Potency,[8],inactive
same,Potency,[9],inactive
same,Potency,[10],inactive
same,Potency,[11],inactive
same,Potency,[12],inactive
same,Potency,[13],inactive
same,Potency,[14],inactive
same,Potency,[15],inactive
same,Potency,[16],inactive
same,Potency,[17],inactive
same,Potency,[18],inactive
CC(O)C#N (centres undefined),Potency,[1],inactive
same,Potency,[2],inactive
same,max response,[3],-0.282% (inactive)
same,Potency,[4],inactive
same,Potency,[5],inactive
same,Potency,[6],inactive
same,Potency,[7],inactive
same,Potency,[8],inactive
same,Potency,[9],inactive
same,Potency,[10],inactive
same,Potency,[11],inactive
same,Potency,[12],inactive
same,Potency,[13],inactive
same,Potency,[14],inactive
same,Potency,[15],inactive
same,Potency,[16],inactive
same,Potency,[19],inactive
same,Potency,[17],inactive
same,Potency,[18],inactive
CN(CCCC(O)c1cccnc1)N=O (centres undefined),Potency,[1],inactive
same,Potency,[2],inactive
same,max response,[3],-1.33% (inactive)
same,Potency,[4],inactive
same,Potency,[5],inactive
same,Potency,[6],inactive
same,Potency,[7],inactive
same,Potency,[8],inactive
same,Potency,[9],inactive
same,Potency,[10],inactive
same,Potency,[11],inactive
same,Potency,[12],inactive
same,Potency,[13],inactive
same,Potency,[14],inactive
same,Potency,[15],inactive
same,Potency,[16],inactive
same,Potency,[18],inactive
Cc1ccc(CCl)cc1,Potency,[1],inactive
same,Potency,[2],inactive
same,max response,[3],2.72% (inactive)
same,Potency,[4],inactive
same,Potency,[5],inactive
same,Potency,[6],inactive
same,Potency,[8],inactive
same,Potency,[9],inactive
same,Potency,[10],inactive
same,Potency,[11],inactive
same,Potency,[12],inactive
same,Potency,[13],inactive
same,Potency,[14],inactive
same,Potency,[15],inactive
same,Potency,[16],inactive
same,Potency,[19],inactive
same,Potency,[17],inactive
same,Potency,[18],inactive
CCCCN(CCCC)C(=S)[S-].CCCCN(CCCC)C(=S)[S-].[Zn+2],Potency,[1],12.3 µM (active)
same,Potency,[2],21.9 µM (active)
same,Potency,[3],11 µM (active)
same,Potency,[4],21.9 µM (active)
same,Potency,[5],48.9 µM (active)
same,Potency,[20],34.7 µM (active)
same,Potency,[7],24.5 µM (active)
same,Potency,[8],inactive
same,Potency,[9],19.5 µM (active)
same,Potency,[10],inactive
same,Potency,[11],21.9 µM (active)
same,Potency,[12],inactive
same,Potency,[13],34.7 µM (active)
same,Potency,[14],11 µM (active)
same,Potency,[15],15.5 µM (active)
same,Potency,[16],inactive
same,Potency,[19],inactive
same,Potency,[17],inactive
same,Potency,[18],17.2 µM (active)
CC(=O)O[C@H]1CC[C@@]2(C)C(=CC[C@@H]3[C@@H]2CC[C@]2(C)C(=O)CC[C@@H]32)C1,Potency,[1],49 µM (active)
same,Potency,[2],inactive
same,Potency,[3],54.9 µM (active)
same,Potency,[5],inactive
same,Potency,[6],inactive
same,Potency,[20],inactive
same,Potency,[7],inactive
same,Potency,[10],inactive
same,Potency,[11],inactive
same,Potency,[13],inactive
same,Potency,[14],54.9 µM (active)
same,Potency,[16],inactive
same,Potency,[19],inactive
same,Potency,[17],inactive
same,Potency,[18],inactive
CN(C)C(=S)S,Potency,[1],1.94 µM (active) and 12.3 µM (active)
same,Potency,[2],inactive
same,Potency,[3],11.2 µM (active) and 1.73 µM (active) and 9.77 µM (active)
same,Potency,[5],inactive and 34.7 µM (active)
same,Potency,[6],inactive and 9.77 µM (active)
same,Potency,[20],22.3 µM (active) and 5.45 µM (active) and 15.5 µM (active)
same,Potency,[7],15.8 µM (active) and 4.86 µM (active) and 11 µM (active)
same,Potency,[8],inactive
same,Potency,[9],8.88 µM (active) and 3.07 µM (active) and 6.92 µM (active)
same,Potency,[11],17.7 µM (active) and 5.45 µM (active) and 11 µM (active)
same,Potency,[12],inactive
same,Potency,[13],inactive and 15.5 µM (active)
same,Potency,[14],11.2 µM (active) and 1.73 µM (active) and 11 µM (active)
same,Potency,[15],inactive
same,Potency,[19],inactive
same,Potency,[17],inactive
same,Potency,[18],43.3 µM (active)
C=CC(=O)N(C)C,Potency,[1],inactive
same,Potency,[2],inactive
same,max response,[3],-0.539% (inactive)
same,Potency,[4],inactive
same,Potency,[5],inactive
same,Potency,[20],inactive
same,Potency,[7],inactive
same,Potency,[8],inactive
same,Potency,[9],inactive
same,Potency,[11],inactive
same,Potency,[12],inactive
same,Potency,[13],inactive
same,Potency,[14],inactive
same,Potency,[15],inactive
same,Potency,[16],inactive
same,Potency,[19],inactive
same,Potency,[17],inactive
same,Potency,[18],inactive
Clc1ccc(COC(Cn2ccnc2)c2ccc(Cl)cc2Cl)cc1 (centres undefined),Potency,[1],20.4 µM (active) and 19.4 µM (active)
same,Potency,[2],43.5 µM (active)
same,Potency,[3],16.2 µM (active) and 24.4 µM (active)
same,Potency,[5],54.7 µM (active)
same,Potency,[20],45.7 µM (active) and 54.7 µM (active)
same,Potency,[7],45.7 µM (active) and 54.7 µM (active) and 16.9 µM (active)
same,Potency,[9],45.7 µM (active) and 54.7 µM (active) and inactive
same,Potency,[10],inactive
same,Potency,[11],45.7 µM (active) and 54.7 µM (active) and 15.1 µM (active)
same,Potency,[13],43.5 µM (active)
same,Potency,[14],18.2 µM (active) and 21.8 µM (active)
same,Potency,[15],20.4 µM (active) and 21.8 µM (active)
same,Potency,[17],inactive and 54.7 µM (active)
same,Potency,[18],inactive
ClC(Cl)=C(Cl)Cl,Potency,[1],inactive
same,Potency,[2],inactive
same,max response,[3],0.0111% (inactive)
same,Potency,[4],inactive
same,Potency,[5],inactive
same,Potency,[8],inactive
same,Potency,[9],inactive
same,Potency,[10],inactive
same,Potency,[11],inactive
same,Potency,[12],inactive
same,Potency,[13],inactive
same,Potency,[14],inactive
same,Potency,[15],inactive
same,Potency,[16],inactive
same,Potency,[19],inactive
same,Potency,[17],inactive
same,Potency,[18],inactive
CC(=O)[O-].[Tl+],Potency,[1],inactive
same,Potency,[2],inactive
same,Potency,[3],27.7 µM (active)
same,Potency,[4],inactive
same,Potency,[5],inactive
same,Potency,[20],inactive
same,Potency,[7],inactive
same,Potency,[9],inactive
same,Potency,[10],inactive
same,Potency,[11],inactive
same,Potency,[12],inactive
same,Potency,[13],inactive
same,Potency,[15],inactive
same,Potency,[16],inactive
same,Potency,[19],inactive
same,Potency,[17],inactive
same,Potency,[18],inactive
CCCCOCN(C(=O)CCl)c1c(CC)cccc1CC,Potency,[1],inactive
same,Potency,[2],inactive
same,max response,[3],-10.8% (inactive)
same,Potency,[4],inactive
same,Potency,[5],inactive
same,Potency,[20],inactive
same,Potency,[8],inactive
same,Potency,[9],inactive
same,Potency,[12],inactive
same,Potency,[14],inactive
same,Potency,[15],inactive
same,Potency,[16],inactive
same,Potency,[19],inactive
same,Potency,[17],inactive
same,Potency,[18],inactive
